Screens deposited in PubChem by National Center for Advancing Translational Sciences (NCATS).
PNC assembly inh: blocks assembly of the perinucleolar compartment. PC3M PTB-GFP, PNC prevalence imaging, 16 h; stronger effect = lower value. activity change (PNC), negative = inhibition, % at 10 µM. 3.1% of 140,000 active;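 active means readout at or below -70, meaning at least 70% loss of cells showing the perinucleolar compartment, a nuclear body marking cancer cells; inconclusive means readout between -30 and a set limit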;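 further: plate controls were DMSO wells for no effect and camptothecin positive control wells for full effect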
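PC3M cells stably expressing PTB-GFP, 750–1000 cells/well, treated 16 h at 37 °C with compound (23 nl of library stock), in duplicate. After paraformaldehyde fixation and Hoechst stain, imaged at 20x; PNC prevalence scored by image analysis.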
aGal spleen mod: alpha-galactosidase A (human) modulation; 0.008% of 240,000 active; human spleen homogenate, 4MU-alpha-Gal fluorescence, 40 min; P06280; Potency, µM (top dose mostly 80 µM), without a hit: at the highest dose activity change, negative = inhibition, hits mostly inhibitors;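 further: potency means the concentration at half of the fitted maximal effect; 0% = enzyme with vehicle and -100% = no enzyme basal signal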
Target sequence (P06280 32-429 limits assumed): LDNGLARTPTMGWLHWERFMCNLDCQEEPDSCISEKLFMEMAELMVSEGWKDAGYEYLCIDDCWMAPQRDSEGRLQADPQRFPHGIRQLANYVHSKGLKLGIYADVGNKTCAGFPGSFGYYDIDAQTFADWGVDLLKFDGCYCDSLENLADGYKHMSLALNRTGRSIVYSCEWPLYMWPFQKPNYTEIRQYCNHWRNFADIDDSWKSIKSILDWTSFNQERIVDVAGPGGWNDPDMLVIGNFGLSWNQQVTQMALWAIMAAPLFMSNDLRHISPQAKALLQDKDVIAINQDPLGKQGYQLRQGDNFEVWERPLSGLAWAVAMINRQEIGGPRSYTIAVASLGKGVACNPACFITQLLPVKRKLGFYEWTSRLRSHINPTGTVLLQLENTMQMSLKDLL
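Inhibition or activation of alpha-galactosidase in human spleen homogenate is scored by 4-MU fluorescence after 40 min at 37C, pH 5.0, with 1 mM substrate. AC50s come from concentration-response fitted to the Hill equation.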
ALDH1A1 inh: blocks purified human ALDH1A1 activity; Purified ALDH1A1, NADH fluorescence, propionaldehyde substrate; AID 1030; P00352; 7.3% of 220,000 active; Potency, µM (titrated, usually from 75.3 µM), without a hit: at the highest dose activity, negative = inhibition, most hits filed as inhibitors; active means well fitted inhibition curve with a large enough effect, not every such curve was filed as active; inconclusive means small, poorly fitted or top-dose-only effect, or another doubt; inactive means no such curve, though single readings can be large or run the other way;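 further: potency means the concentration at half of the fitted maximal effect; plate controls were no enzyme wells and a reference inhibitor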
HPGD block: inhibitors of human 15-hydroxyprostaglandin dehydrogenase (HPGD). AID 894. P15428. 4.3% of 150,000 active. purified HPGD, NADH fluorescence kinetic, PGE2 substrate. Potency, µM, for inactives: at the top dose activity change, negative = inhibition, most hits filed as inhibitors; active means well fitted inhibition curve with a large enough effect, not every such curve was filed as active; inconclusive means small, poorly fitted or top-dose-only effect, or another doubt; inactive means no such curve, though single readings can be large or run the other way; further: potency means the concentration at half of the fitted maximal effect
Target sequence (P15428 whole entry, looked up): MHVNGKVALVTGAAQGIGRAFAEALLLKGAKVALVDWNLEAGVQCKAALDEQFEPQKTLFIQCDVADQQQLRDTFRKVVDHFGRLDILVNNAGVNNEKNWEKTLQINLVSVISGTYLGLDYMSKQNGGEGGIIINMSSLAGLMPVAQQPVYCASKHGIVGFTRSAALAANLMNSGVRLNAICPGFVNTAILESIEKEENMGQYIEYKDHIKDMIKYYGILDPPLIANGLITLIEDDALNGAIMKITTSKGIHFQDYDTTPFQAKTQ
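20 nM HPGD preincubated 15 min at room temperature with compound in 50 mM Tris-HCl pH 8, 0.01% Tween 20. Started with 1 mM NAD+ and 30 uM prostaglandin E2; NADH fluorescence (360/450 nm) read 5 times over 30-s intervals, last minus first.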
GLA inh pH 4.5: alpha-galactosidase A (human) inhibition, pH 4.5; 230,000 tested, under 10 active; purified enzyme, 4-MU-alpha-Gal fluorescence, pH 4.5; AID 1467; activity change, negative = inhibition, % at 105 µM;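 further: 0% = full activity with enzyme and -100% = basal without enzyme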
12-hLO inh: 12-hLO (ALOX12) enzyme inhibition. P18054. purified 12-hLO, xylenol orange hydroperoxide absorbance. Potency, µM (titrated, usually from 57.1 µM), without a hit: at the highest dose activity change, negative = inhibition, actives largely listed as inhibitors. 0.12% of 150,000 active. AID 1452; further: potency means the concentration at half of the fitted maximal effect; nearly all actives have a fitted effect of over 55% in size
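Lipoxygenase turnover measured by absorbance at 573 and 405 nm after Fe-XO development. Human 12hLO 150 nM, arachidonate 40 uM, pH 7.0 Hepes buffer with detergent; 15 min compound preincubation, 30 min reaction.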
* marks the source's active call; other numbers are inactive results; ? = inconclusive; nt = no result shown; [ ] = dose if it differs, or a comment. A selection: hits, their analogues and other compounds. The true share with any hit is near 10%. Unless noted, the call rests on the fitted dose curve; in most records, active means well fitted curve in the direction sought with a large enough effect; inconclusive means small, poorly fitted or top-dose-only effect, or another doubt; inactive means no such curve, though single readings can be large; an effect the other way counts as inactive or inconclusive. Unless noted, on the % scale 0 is the no-effect control and ±100 the full control effect.

SMILES | PNC assembly inh | aGal spleen mod | ALDH1A1 inh | HPGD block | GLA inh pH 4.5 | 12-hLO inh
Oc1c(Br)c(Br)c(Br)c(Br)c1Br | nt | 12% | ? | 10µM* | nt | -9%
CC[C@@H]1CN2CCc3cc(OC)c(OC)cc3[C@H]2C[C@@H]1C[C@H]1NCCc2cc(OC)c(OC)cc21 | nt | -7%[29.1 µM] | 8%[20.9 µM] | -6% | -6 | 5%[25.6 µM]
O=C(CNC(=O)c1ccccc1)NCC(=O)OCC(=O)c1ccc([N+](=O)[O-])cc1 | -10 | 2% | 0.89µM* | -6% | -1 | -7%
Oc1ccc2c3c1O[C@@H]1[C@@H](O)CC[C@]4(O)[C@H](C2)N(CC2CCC2)CC[C@@]314 | nt | nt | nt | nt | nt | -5%
Cc1ccc(C)c(OCC(=O)N2CCCN(C)CC2)c1 | -112* | 2% | 1% | -1% | 22 | 2%
O=c1ccc(=O)[nH][nH]1 | nt | -1% | ? | -2% | nt | -3%
COc1ccc(-n2c(=S)[nH]c3c(sc(=S)n3-c3ccccc3)c2=O)c(OC)c1 | nt | -11% | 3.2µM* | nt | -4 | nt
Cc1ccccc1-n1c(C)cc(/C=C2/C(=O)NC(=O)N(Cc3ccco3)C2=O)c1C | 23 | -8% | 3.5µM* | -18% | 6 | -4%
CCC(=O)c1c(O)n(C2CCCCCC2)c(=O)[nH]c1=O | 10 | -2% | 25µM* | -8% | 4 | 6%
C[C@@]12CC[C@H](O[C@@H]3O[C@H](CO)[C@@H](O)[C@H](O)[C@@H]3O)C[C@@H]1CC[C@H]1[C@H]2CC[C@@]2(C)[C@@H](C3=CCOC3=O)CC[C@]12O | nt | nt | -7%[13.5 µM] | 1% | nt | -4%[11.4 µM]
C=CCBr | nt | 0% | -17% | -4% | nt | -1%
C[C@]12C/C(=C/O)C(=O)C[C@@H]1CC[C@@H]1[C@@H]2CC[C@@]2(C)[C@H]1CC[C@]2(C)O | nt | 0% | 0.071µM* | -6% | nt | -3%
C=C(C)C1Cc2c(ccc3c2OC2COc4cc(OC)c(OC)cc4C2C3=O)O1 (configuration not stated) | nt | 7% | ? | ? | -13 | 0%
CCN(CC)c1ccc(CN(C)CCc2ccc(OC)c(OC)c2)cc1 | 19 | 3% | 13µM* | 6% | -7 | -1%
ClCc1ccccn1 | nt | -4% | 2% | -6% | nt | -3%
CC(=O)C1CCC2C3CCC4CC(C)(O)CCC4(C)C3CCC12C (configuration not stated) | nt | -7% | nt | nt | nt | nt
Oc1ccc(Cl)cc1Sc1cc(Cl)ccc1O | nt | 2% | ? | 2.5µM* | nt | -28%[11.4 µM]
CC(C)(C)OOC(=O)c1ccccc1 | nt | 5% | ? | -9% | nt | -3%
Cc1noc(NS(=O)(=O)c2ccc(NC(=O)CCCOc3ccc(Cl)cc3Cl)cc2)c1C | -11 | 2% | 3% | 25µM* | -2 | -3%
Oc1ccccc1-c1ccccc1 | nt | 2% | 18µM* | ? | nt | -1%
c1ccc(-c2cc3c(nc2-c2ccccc2)CCNC3)cc1 | nt | -9%[17.5 µM] | 1%[13.5 µM] | nt | nt | nt
Cn1c(=O)c2c(nc(N/N=C/c3c(O)n(C4CCCCC4)c(=S)[nH]c3=O)n2C)n(C)c1=O | nt | -4% | nt | nt | -5 | nt
Cc1cc(S(=O)(=O)NCC(C)C)ccc1OCC(=O)N1CCN(Cc2ccccc2)CC1 | 21 | 1% | 18µM* | -13% | -9 | 9%
Cc1cc(/C=C2\C(=O)NC(=O)N(c3ccc(F)cc3)C2=O)c(C)n1-c1ccc(C(=O)O)cc1 | nt | 13% | 7.9µM* | nt | -20 | nt
C=CCN1C(=O)/C(=C/c2cc(C)n(-c3cccnc3)c2C)C(=O)NC1=S | 39 | -2% | ? | 10µM* | 9 | -13%
SMILES | PNC assembly inh | aGal spleen mod | ALDH1A1 inh | HPGD block | GLA inh pH 4.5 | 12-hLO inh
N#CC(O)c1ccccc1 (configuration not stated) | nt | -1% | 0% | -1% | nt | 0%
Cc1cc(C=C2C(=O)NC(=S)NC2=O)c(C)n1C1CCCC1 | nt | -1% | 7.1µM* | nt | -3 | nt
Cc1ccc(-c2cn3c(=S)[nH]nc3s2)cc1 | 19 | 7% | ? | 28µM* | 3 | ?
CC(O)(CS(=O)(=O)c1ccccc1)C(=O)Nc1cccc(C(F)(F)F)c1 (configuration not stated) | 17 | -1% | 25% | 0.0018µM* | -7 | 3%
CCCn1c(=O)c2[nH]c(C3CCCC3)nc2n(CCCOC(=O)c2ccc(S(=O)(=O)F)cc2)c1=O | nt | 9% | 11µM* | -10% | -3 | -3%
CCC1(CCSC(=N)N)C(=O)NC(=O)NC1=O | nt | nt | -1%[13.5 µM] | -5% | nt | -1%[11.4 µM]
CCOC(=O)CC(NC(=O)C(Cc1ccc(N(CCCl)CCCl)cc1)NC(C)=O)C(=O)OCC (configuration not stated) | nt | -9% | 25µM* | nt | -3 | nt
O=C(C1CCC(=O)N1C1CCCC1)N1CCC2(CC1)OCCO2 (configuration not stated) | -21 | -22% | -7% | -12% | -1 | 0%
FC(F)(F)c1ccc2c(c1)ncn2C1CCN(Cc2nnnn2C2CCCCC2)CC1 | -100* | 10% | 0.56µM* | ? | 1 | -21%
CCCCC(=O)Cl | nt | 0% | ? | -8% | nt | -4%
CCC(=NCc1ccco1)c1c(O)n(C2CCCCC2)c(=O)[nH]c1=O | -1 | -1% | ? | -12% | 4 | -6%
CC(Cc1ccc(C(C)(C)C)cc1)CN1CCCCC1 (configuration not stated) | nt | -5% | nt | nt | nt | nt
O=C(c1ccco1)N1CCC[C@@]2(CCN(Cc3ccncc3)C2)C1 | nt | -5% | 10µM* | -7% | nt | -1%
CCCCCCn1c(O)c(C=NC2CCCCC2N)c(=O)[nH]c1=O (configuration not stated) | ? | 3% | -3% | -9% | 16 | 0%
Cc1cc(/C=C2\C(=O)NC(=O)N(Cc3ccccc3)C2=O)c(C)n1-c1ccc(Cl)c(C(=O)O)c1 | -2 | -8% | ? | 18µM* | -3 | -19%
O=C(CNC(=O)c1ccc(Cl)cc1)Nc1ccc(Br)cc1C(=O)c1ccccc1 | 3 | -8% | ? | -19% | -3 | 1%
COc1ccc(N/N=C/c2c(O)n(-c3ccc(C)c(C)c3)c(=O)[nH]c2=O)cc1 | 51 | 0% | 1.6µM* | ? | 2 | -8%
COc1c(C)cc(C(=O)C2CCCN(Cc3ccccn3)C2)cc1C (configuration not stated) | nt | 8% | 32µM* | nt | 1 | nt
CCCCCCCC(=O)NC(Oc1ccccc1[N+](=O)[O-])C(Cl)(Cl)Cl (configuration not stated) | 18 | 5% | -6% | 10µM* | 4 | 5%
COC(=O)C1CN(C#N)N(c2ccc(Cl)cc2)C12c1ccccc1-c1ccccc12 (configuration not stated) | ? | 0% | -6% | 14µM* | -8 | -3%
Cc1ccc(-n2nc(C)cc2NC(=O)COc2cc(C)cc3oc(=O)c4c(c23)CCC4)cc1 | ? | 5% | ? | ? | -3 | -3%
[Cd+2].[Cl-].[Cl-] | nt | -1% | 4µM* | 8.9µM* | nt | 28µM*
COc1cc(/C=N/NC(=O)CN2CCCCC2)ccc1OCc1ccccc1 | 7 | 6% | 22µM* | -23% | -9 | 6%
